# In PubChem BioAssay (EPA / NIEHS):
# “And” between values parts separate entries of the source, which are not always exact repeats. Equal values may be shown once. Inconclusive results are not listed. Some structures have more than one record in an assay (separate samples or runs), and their calls can disagree. The source made the active and inactive calls. Rule for the calls, unless noted: active = hit-call score of the fitted dose curve at least 0.9, where 1 is the maximum; inactive = score below 0.9.
# Experiments:
# [1] = target: Cellular tumor antigen p53 (Homo sapiens) (UniProt P04637); assay: TOX21_p53_BLA_p2_ratio: Tox21 HCT-116 p53 Agonism Beta-lactamase Assay, Ratio, Phase 2 (AID 2283592; active = hit-call score of the fitted dose curve at least 0.9, where 1 is the maximum)
# Cellular tumor antigen p53 (Homo sapiens), sequence (P04637 whole entry, looked up): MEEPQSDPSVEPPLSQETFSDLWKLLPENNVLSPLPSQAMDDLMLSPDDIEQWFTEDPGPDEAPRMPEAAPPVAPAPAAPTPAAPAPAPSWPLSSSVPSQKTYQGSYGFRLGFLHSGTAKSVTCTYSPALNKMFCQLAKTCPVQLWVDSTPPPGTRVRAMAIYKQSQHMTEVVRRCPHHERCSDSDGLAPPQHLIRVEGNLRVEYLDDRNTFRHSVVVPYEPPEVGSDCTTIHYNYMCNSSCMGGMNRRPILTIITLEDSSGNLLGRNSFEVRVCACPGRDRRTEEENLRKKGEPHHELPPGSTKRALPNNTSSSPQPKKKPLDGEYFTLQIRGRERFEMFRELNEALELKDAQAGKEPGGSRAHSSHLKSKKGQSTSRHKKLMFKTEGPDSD
# Outline: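 In this cell-based reporter format, HCT116 cells were dosed with chemicals delivered from DMSO by 217-fold dilution and incubated 16 h at 37C. Emission at 460 and 530 nm after 2 h CCF4-AM loading provided the ratio, fitted upward versus DMSO.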
# [2] = TOX21_p53_BLA_p3_viability: Viability Assessment in the Tox21 HCT-116 p53 Agonism Beta-lactamase Assay, Phase 3 (AID 2283593; active = hit-call score of the fitted dose curve at least 0.9, where 1 is the maximum;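 note: cells exposed to compound for 16 h before reading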)
# Outline: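 HCT116 cells, 4000/well, dosed 5 h after plating by pin transfer (217-fold dilution from DMSO stock) and incubated 16 h at 37C, 5% CO2. Viability read as ATP luminescence with CellTiter-Glo after 30 min at room temperature.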
# [3] = target: Cellular tumor antigen p53 (Homo sapiens) (UniProt P04637); assay: TOX21_p53_BLA_p3_ratio: Tox21 HCT-116 p53 Agonism Beta-lactamase Assay, Ratio, Phase 3 (AID 2283596; active = hit-call score of the fitted dose curve at least 0.9, where 1 is the maximum)
# Outline: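 HCT116 p53-bla cells (4000/well) given compound in DMSO (217-fold dilution) after 5 h, incubated 16 h at 37C. CCF4-AM substrate 2 h at room temperature; 460/530 nm emission ratio, gain fitted against DMSO.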
# [4] = target: Cellular tumor antigen p53 (Homo sapiens) (UniProt P04637); assay: TOX21_p53_BLA_p5_ratio: Tox21 HCT-116 p53 Agonism Beta-lactamase Assay, Ratio, Phase 5 (AID 2283599; active = hit-call score of the fitted dose curve at least 0.9, where 1 is the maximum)
# Outline: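 HCT-116 p53-bla cells (4000/well) plated 5 h, dosed with compound (217-fold DMSO dilution) for 16 h at 37 C; CCF4-AM substrate 2 h at room temperature. Activity is the 460/530 nm emission ratio (405 nm excitation), fitted in gain-of-signal direction versus DMSO.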
# [5] = TOX21_p53_BLA_p5_viability: Viability Assessment in the Tox21 HCT-116 p53 Agonism Beta-lactamase Assay, Phase 5 (AID 2283600; active = hit-call score of the fitted dose curve at least 0.9, where 1 is the maximum)
# Outline: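 Compounds, pinned from DMSO at 217-fold dilution, were left on the cells for 16 h. The viability endpoint was ATP content measured by CellTiter-Glo luminescence, where falling signal reflects cytotoxicity.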
# [6] = CCTE_Shafer_MEA_dev_firing_rate_mean: CCTE's Neural Network Formation Assay for Mean Firing Rate, Shafer Lab (AID 2284031)
# Outline: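 Primary rat cortical neurons on 48-well, 16-electrode MEAs (PEI-coated, laminin at plating), exposed from day 0 with compound renewed at DIV 5 and 9. Spikes recorded DIV 5, 7, 9, 12; well-mean firing rate collapsed to trapezoidal AUC, loss-of-signal vs DMSO.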
# [7] = CCTE_Shafer_MEA_dev_per_burst_spike_percent: CCTE's Neural Network Formation Assay for Percent of Spikes in a Burst, Shafer Lab (AID 2284032);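 for AC50: fitted as a decrease in burst spike percentage below DMSO baseline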
# Outline: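 Rat primary cortical neurons on 16-electrode MEA wells, dosed from plating day 0 for 12 days with renewal on DIV 5 and 9; spikes-in-bursts percentage averaged over bursting electrodes, collapsed as AUC across days 5, 7, 9, 12; loss direction versus DMSO.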
# [8] = CCTE_Shafer_MEA_dev_active_electrodes_number: CCTE's Neural Network Formation Assay for Number of Active Electrodes, Shafer Lab (AID 2284040; active = hit-call score of the fitted dose curve at least 0.9, where 1 is the maximum;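 note: potency for loss of active electrodes versus DMSO so lower counts are hits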)
# Outline: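 Rat cortical primary cultures, 1.5 x 10^5 cells/well, PEI-coated MEA, laminin drop. Continuous exposure DIV 0–12; full media/compound change DIV 5, 9. Readout: electrodes with mean firing ≥5 spikes/min; AUC across days; loss vs DMSO.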
# [9] = CCTE_Shafer_MEA_dev_bursting_electrodes_number: CCTE's Neural Network Formation Assay for Number of Bursting Electrodes, Shafer Lab (AID 2284043; active = hit-call score of the fitted dose curve at least 0.9, where 1 is the maximum;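 note: potency is for loss of bursting electrodes relative to DMSO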)
# Outline: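 Primary rat cortical neurons plated on 16-electrode MEA wells, exposed from day 0 with compound renewed at DIV 5 and 9. Electrodes bursting ≥1 burst per 2 min counted on days 5, 7, 9 and 12; trapezoidal AUC across days, fitted for loss versus DMSO.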
# [10] = CCTE_Shafer_MEA_dev_per_burst_interspike_interval: CCTE's Neural Network Formation Assay for Burst Interspike Interval, Shafer Lab (AID 2284044)
# Outline: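 Readout is the average time between spikes inside single-electrode bursts, taken as a well mean across bursting electrodes. Cortical neurons from rat developed networks on MEA plates under continuous 12-day exposure; recordings on days 5, 7, 9 and 12 were integrated by trapezoidal AUC.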
# [11] = CCTE_Shafer_MEA_dev_burst_duration_mean: CCTE's Neural Network Formation Assay for Mean Burst Duration, Shafer Lab (AID 2284045)
# Outline: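 Primary rat cortical neurons on 48-well 16-electrode MEA plates, exposed from day 0 with renewal at DIV 5 and 9; spontaneous activity recorded on days 5, 7, 9, 12. Well-mean burst duration across bursting electrodes, collapsed as trapezoidal AUC; DMSO baseline.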
# [12] = CCTE_Shafer_MEA_dev_interburst_interval_mean: CCTE's Neural Network Formation Assay for Mean Interburst Interval, Shafer Lab (AID 2284046);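 note: well-mean interburst interval of bursting electrodes as AUC over four recording days; curve fitted for decrease in interburst interval relative to DMSO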
# Outline: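 Rat cortical neurons, 1.5 x 10^5 cells/well, 48-well MEA; compound from day 0 through DIV 12, media and treatment renewed DIV 5/9. Recordings DIV 5, 7, 9, 12; well-mean interburst interval → trapezoidal AUC, loss direction vs DMSO.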
# [13] = CCTE_Shafer_MEA_dev_inter_network_spike_interval_mean: CCTE's Neural Network Formation Assay for Mean Inter-network Spike Interval, Shafer Lab (AID 2284047)
# Outline: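 Primary rat cortical neurons on PEI-coated 48-well MEAs (16 electrodes/well) were exposed from plating day 0 to DIV 12, with dosing renewed at DIV 5 and 9. Recordings at DIV 5, 7, 9, 12 were collapsed by trapezoidal AUC, loss-of-signal fit vs DMSO.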
# [14] = CCTE_Shafer_MEA_dev_network_spike_number: CCTE's Neural Network Formation Assay for Number of Network Spikes, Shafer Lab (AID 2284048)
# Outline: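 Primary rat cortical neurons on PEI/laminin 48-well MEA plates, dosed from plating day 0 for 12 days, renewed at DIV 5 and 9. Network spike counts recorded DIV 5, 7, 9, 12, collapsed as trapezoidal AUC; DMSO baseline.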
# [15] = CCTE_Shafer_MEA_dev_network_spike_peak: CCTE's Neural Network Formation Assay for Mean Number of Electrodes in Network Spike, Shafer Lab (AID 2284049);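 note: fitted for loss of signal meaning fewer electrodes in network spikes than DMSO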
# Outline: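 Network-spike peak electrode count from recordings on days 5, 7, 9 and 12 was combined as trapezoidal area under the curve. Rat cortical cultures were treated continuously from plating, with compound renewed at each feed (DIV 5, 9); fits versus DMSO.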
# [16] = CCTE_Shafer_MEA_dev_spike_duration_mean: CCTE's Neural Network Formation Assay for Mean Spike Duration, Shafer Lab (AID 2284051);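 note: mean network spike duration pooled as area under curve over DIV 5 to 12 recordings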;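 for AC50: potency for a decrease in mean network spike duration versus DMSO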
# Outline: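 Rat cortical primary cultures, 48-well MEA (16 electrodes/well); compound from plating, renewed DIV 5, 9. Network spike duration (AxIS adaptive detector) recorded DIV 5/7/9/12, combined as trapezoidal AUC; loss direction vs DMSO.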
# [17] = CCTE_Shafer_MEA_dev_network_spike_duration_std: CCTE's Neural Network Formation Assay for Standard Deviation of Network Spike Duration, Shafer Lab (AID 2284052);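 note: area under curve of spike duration SD across recording days 5 to 12; hits are decreases in network spike duration SD versus DMSO vehicle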
# Outline: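 Rat cortical cultures, 1.5 x 10^5 cells/well, exposed continuously from plating to DIV 12 with media/compound renewal at DIV 5, 9. Spontaneous activity recorded DIV 5/7/9/12, AxIS adaptive spike detector; AUC across days; negative direction vs DMSO.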
# [18] = CCTE_Shafer_MEA_dev_per_network_spike_spike_number_mean: CCTE's Neural Network Formation Assay for Mean Number of Spikes in a Network Spike, Shafer Lab (AID 2284053);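 note: fitted as decrease in spikes per network spike relative to DMSO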
# Outline: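 Rat cortical primary cultures on 48-well MEA; compound from day 0, re-dosed with full media change DIV 5, 9. Recorded DIV 5, 7, 9, 12; spikes in 0.05 s window at network-spike peak ÷ total network spikes; AUC; loss vs DMSO.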
# [19] = CCTE_Shafer_MEA_dev_per_network_spike_spike_percent: CCTE's Neural Network Formation Assay for Percent of Spikes in a Network Spike, Shafer Lab (AID 2284054)
# Outline: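 Rat primary cortical neurons were grown on 48-well MEA plates (16 electrodes/well), exposed from plating day 0 through day 12, with treatment renewed on DIV 5 and 9. Percent of spikes within 0.05 s network-spike peaks was measured, summarised as AUC across days 5, 7, 9, 12.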
# [20] = UKN5_HCS_SBAD2_cell_viability: Viability Assessment in the University of Konstanz (UKN) Leist Lab Neurite Outgrowth Assay in human iPSC-derived immature Dorsal Root Ganglia Neurons (UKN5) (AID 2284056)
# Outline: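 iPSC-derived immature peripheral neurons (SBAD2) seeded on Matrigel with CHIR99021, SU5402 and DAPT, dosed 1 h later for 24 h. Viability from Hoechst H-33342 and calcein-AM live staining, high-content imaging; bidirectional fit versus DMSO.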
# [21] = UKN5_HCS_SBAD2_neurite_outgrowth: University of Konstanz (UKN) Leist Lab Neurite Outgrowth Assay in human iPSC-derived immature Dorsal Root Ganglia Neurons (UKN5) (AID 2284070); conditions: actives raise or lower the signal
# Outline: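 Human iPSC-derived immature DRG neurons (SBAD2) on Matrigel with CHIR99021 (1.5 uM), SU5402 (5 uM), DAPT (5 uM); compounds added 1 h post-seeding for 24 h. Calcein-AM neurite area imaged; bidirectional fit vs DMSO.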
# [22] = CCTE_Shafer_MEA_dev_AB: CCTE's Alamar Blue Assay for Cytotoxicity in the Neural Network Formation Assay, Shafer Lab (AID 2284083; active = hit-call score of the fitted dose curve at least 0.9, where 1 is the maximum;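 note: resazurin reduction fluorescence as viability of cultured neurons; twelve days of exposure from plating with re-dosing on DIV 5 and 9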)
# Outline: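 Rat cortical primary cultures, 1.5 x 10^5 cells/well on MEA; continuous compound exposure over 12 days of network development, re-dosed with full medium change DIV 5 and 9. Alamar Blue fluorescence; loss of signal = cytotoxicity vs DMSO baseline.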
# [23] = CCTE_Shafer_MEA_dev_mutual_information_norm: CCTE's Neural Network Formation Assay for Mutual Information Normalization, Shafer Lab (AID 2284091);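 note: mutual information between electrodes summarised as area under curve across four recording days; potency is for a decrease in mutual information relative to DMSO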
# Outline: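 Primary rat cortical neurons on PEI-coated 48-well MEA plates, 1.5 x 10^5 cells/well, exposed from day 0 through day 12 with re-dosing at DIV 5 and 9. Mutual information between electrodes recorded days 5, 7, 9, 12; trapezoidal AUC, loss-of-signal fit versus DMSO.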
# [24] = CCTE_Shafer_MEA_dev_correlation_coefficient_mean: CCTE's Neural Network Formation Assay for Mean Correlation Coefficient, Shafer Lab (AID 2284093);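 note: well mean pairwise spike train correlation integrated as AUC over recording days 5 to 12; potency fitted for loss of correlation relative to DMSO vehicle wells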
# Outline: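 Rat cortical cultures, 1.5 x 10^5 cells/well, dosed from day 0 for 12 days. Spontaneous spikes recorded DIV 5/7/9/12; electrode-pair correlation coefficients averaged, AUC taken. Fit in loss direction vs DMSO.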
# [25] = UKN2_HCS_IMR90_neural_migration: University of Konstanz (UKN) Leist Lab Neural Crest Cell Migration Assay in human induced IMR90 Pluripotent Stem Cells (UKN2) (AID 2284204); conditions: actives raise or lower the signal
# Outline: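 iPSC-derived IMR90 neural crest cells seeded around stoppers on PLO/laminin/fibronectin; migration started in N2-S medium with EGF/FGF, compounds added after 24 h for 24 h. Migration into cell-free area imaged after calcein-AM/Hoechst staining; bidirectional fit versus DMSO.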
# [26] = UKN4_HCS_LUHMES_neurite_outgrowth: University of Konstanz (UKN) Leist Lab Neurite Outgrowth Assay in human LUHMES cells (UKN4) (AID 2284206); conditions: actives raise or lower the signal
# Outline: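 LUHMES neuronal precursors differentiated 2 days, replated without cAMP/GDNF, then exposed to chemicals for 24 h. Neurite area imaged by high-content microscopy after calcein-AM staining; Hoechst H-33342 marks viability. Bidirectional fit versus DMSO.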
# [27] = IUF_NPC1b_proliferation_BrdU_72hr: Leibniz Research Institute for Environmental Medicine (IUF) 72-hour Neural Progenitor Cell Bromodeoxyuridine (BrdU) Proliferation Assay (NPC1b) (AID 2284207)
# Outline: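 BrdU luminescence ELISA quantified DNA synthesis over the last 16 h of a 72 h exposure, fitted against DMSO. Primary hNPC spheres from gestational week 16-19 cortex grown with EGF/FGF at 37C, pH 7.2-7.6.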
smiles,measurement,setting,value
Brc1ccc(Oc2ccc(Br)cc2Br)c(Br)c1,outcome,[1],inactive
same,outcome,[2],inactive
same,outcome,[3],inactive
same,outcome,[4],inactive
same,outcome,[5],inactive
same,outcome,[6],inactive
same,AC50,[7],14.2 µM (active)
same,outcome,[7],inactive
same,AC50,[8],19.8 nM (active) and 10 µM (active)
same,AC50,[9],22.5 nM (active) and 8.36 µM (active)
same,outcome,[10],inactive
same,outcome,[11],inactive
same,outcome,[12],inactive
same,outcome,[13],inactive
same,outcome,[14],inactive
same,AC50,[15],13.2 nM (active) and 10 µM (active)
same,AC50,[16],15 µM (active)
same,outcome,[16],inactive
same,outcome,[17],inactive
same,AC50,[18],25.4 nM (active) and 4 µM (active)
same,AC50,[19],15.1 µM (active)
same,outcome,[19],inactive
same,outcome,[20],inactive
same,outcome,[21],inactive
same,AC50,[22],8.31 µM (active)
same,outcome,[22],inactive
same,AC50,[23],13.4 nM (active) and 1.98 µM (active)
same,AC50,[24],92.3 nM (active) and 4.26 µM (active)
same,outcome,[25],inactive
same,AC50,[26],21.8 µM (active)
same,outcome,[27],inactive
